IC90 data for 14 compounds are collected here from ChEMBL document CHEMBL1201862, “PubChem BioAssay data set” (2004).

Values joined by “and” are separate entries in the source; they are usually repeats but may differ in a detail not shown here. Equal entries are not always repeated.

The nature of the assay: Mycobacterium tuberculosis growth inhibition, dose response, 7H9 media, purified and synthesized compounds, set 8 (AID 588447). Format: functional.
Take `CC(=O)c1ccc(NC(=O)c2ccc(CNc3c(N4CCOCC4)c(=O)c3=O)cc2)cc1`: the 90% effect concentration (IC90) was > 100 µM (active). In the case of `CC1CCCN(C(=O)C2CCC(CNc3c(N4CCCCC4)c(=O)c3=O)CC2)C1` (centres undefined) it was > 100 µM (active); in that of `CC1CCCN(C(=O)c2ccc(CNc3c(N4CCCCC4)c(=O)c3=O)cc2)C1` (centres undefined), > 100 µM (active); in that of `CC1CC(C)CN(C(=O)C2CCC(CNc3c(N4CCCCC4)c(=O)c3=O)CC2)C1` (centres undefined), > 75 µM (active) and > 100 µM (active). In the case of `CC1CCN(C(=O)c2ccc(CNc3c(N4CCCC4)c(=O)c3=O)cc2)CC1` it was > 100 µM (active).

`CC1CC(C)CN(C(=O)c2ccc(CNc3c(N4CCCC4)c(=O)c3=O)cc2)C1` (centres undefined): the IC90 is > 100 µM (active). The result for `Cc1cccc(N2CCN(C(=O)c3ccc(CNc4c(N5CCC(C)CC5)c(=O)c4=O)cc3)CC2C)c1` (centres undefined) reads > 76.5 µM (active); that for `O=C(c1ccc(CNc2c(N3CCCC3)c(=O)c2=O)cc1)N1CCc2ccccc2C1`, > 100 µM (active). In the case of `O=C(NCCc1ccc(Cl)cc1)C1CCC(CNc2c(N3CCCCC3)c(=O)c2=O)CC1` (centres undefined) it was > 100 µM (active); in that of `COc1ccc(N2CCN(C(=O)c3ccc(CNc4c(N5CCOCC5)c(=O)c4=O)cc3)CC2)cc1`, > 100 µM (active); in that of `O=C(NCCc1ccc(Cl)cc1)c1ccc(CNc2c(N3CCOCC3)c(=O)c2=O)cc1`, > 100 µM (active). In the case of `CC(C)OC(=O)CSc1ncnc2c1cnn2-c1ccccc1` it was > 100 µM (active); in that of `CCOC(=O)CSc1ncnc2c1cnn2-c1ccccc1`, > 75.1 µM (active).

`O=C(C1CCC(CNc2c(N3CCCCC3)c(=O)c2=O)CC1)N1CCCCC1` (centres undefined): the IC90 is > 100 µM (active).
